Our source for the composite z-score values is PubChem BioAssay.

The nature of the assay: probe aInhba binding on compound microarray – biochemical, small-molecule microarray, 635/667 nm fluorescence, primary screen (AID 1148).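 Further: score merges 667nm spot fluorescence with signal-to-noise for antibody binding to printed compounds.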 The note with it: higher = more signal.
Regarding `C=CCC(OC(C)=O)[C@@H]1[C@@H](N(Cc2cccc3ccccc23)C(=O)c2cccc3ccccc23)c2cc(OCCCO)ccc2N1C(=O)c1ccc2ccccc2n1` (stereo partly specified), the composite z-score was -0.0791.

The molecule `COc1ccc(C(O)C2C=CC3C(=O)NC(=O)C3N2Nc2ccccn2)cc1OCc1ccccc1` (stereo unspecified) returned a composite z-score of -0.0256.

Consider `CCCN1C(=O)[C@@]2(CCC(=O)OC(C)(C)C)N=C(c3ccc(OCCCO)cc3)O[C@H]2c2ccccc21`, for which the composite z-score was 0.0319.

For `COc1cccc(C(=O)O[C@H]2CC[C@]3(C)C4=C(CCC3C2(C)C)[C@]2(C)CC[C@H]([C@H](C)CCCC(C)C)[C@@]2(C)CC4)c1` (stereo partly specified), the composite z-score was -0.157.

Turning to `COc1cc2c(cc1OC)CN(C(=O)[C@@H]1[C@H]3C(=O)O[C@H](c4ccccc4)[C@H](c4ccccc4)N3[C@H](c3ccccc3OCCO)[C@@]13C(=O)Nc1ccc(C#CCNC(N)=O)cc13)CC2`, the composite z-score amounted to 0.32.

The molecule `CN(C)CCCCNC(=O)[C@H]1C[C@H]2C(=O)N[C@@H](Cc3ccccc3)C(=O)N2[C@H]1c1ccc(O)cc1` registered a composite z-score of -0.128.

In turn, `COc1ccc(CCN2C(=O)[C@@]3(Cc4ccccc42)c2ccccc2C(=O)N(Cc2ccccc2Cl)[C@H]3c2ccc(CO)cc2)cc1` came in with a composite z-score of -0.0403.

`CCCCCCCCCCC(O)C1C=CC2C(=O)N(Cc3ccccc3)C(=O)C2N1n1cnnc1` (stereo unspecified) gave a composite z-score of 0.437.

Consider `COCCOC(=O)N1C(=O)[C@@]2(c3cc(C#CCC(C(=O)OC)C(=O)OC)ccc31)[C@H](C(=O)N1CCN(c3ncccn3)CC1)[C@H]1C(=O)O[C@H](c3ccccc3)[C@H](c3ccccc3)N1[C@@H]2c1ccc(OCCO)cc1`, for which the composite z-score is -0.0221.

For `C=C(COC)C(=O)CC[C@@H](OC(=O)c1cccnc1)c1ccc(CO)o1`, the composite z-score is -0.0675.

In turn, `C=C[C@@H](COC(C)=O)N(Cc1ccc([N+](=O)[O-])cc1)S(=O)(=O)c1ccc(Br)cc1` came in with a composite z-score of 0.0869.

The molecule `O=C1O[C@@H](c2ccccc2)[C@@H](c2ccccc2)N2[C@@H](c3ccc(O)cc3)[C@]3(C(=O)Nc4ccc(C#CC5(O)CCCCCC5)cc43)[C@@H](C(=O)N3CCCCCCC3)[C@H]12` gave a composite z-score of 1.67.

In turn, `COC(=O)C[C@@H]1C[C@H](C)[C@]2(O1)C(=O)N(Cc1ccccc1)c1ccc(NC(C)=O)cc12` returned a composite z-score of -0.128.

Molecule `CC(C)(C)N1CC=CC23O[C@@H]4C=CCOC(=O)[C@@H]4[C@H]2C(=O)N(CCCCCO)[C@@H]3C1=O` (stereo partly specified) gave a composite z-score of -0.421.

Turning to `C=CCN1C(=O)[C@]2(O[C@H](CCO)[C@@H]([Si](C)(C)c3ccc(OC)cc3)[C@@H]2C)c2cc(NC(=O)[C@H](C)O)ccc21`, the composite z-score stood at 0.339.

`C=CC(=C)C1=CCO[C@@H]1[C@H]1CCCN1S(=O)(=O)c1ccccc1[N+](=O)[O-]` displayed a composite z-score of -0.0221.

Turning to `COc1ccc(NN2C(C(O)c3ccc(OC)c(OCc4ccccc4)c3)C=CC3C(=O)N(C4CCCCC4)C(=O)C32)cc1` (stereo unspecified), the composite z-score amounted to 0.0769.

`[N-]=[N+]=NCc1ccccc1[C@@H]1OC(c2ccc(OCCCO)cc2)=N[C@]1(Cc1ccccc1)C(=O)N1CCCCC1` gave a composite z-score of 0.288.

`CC(C)(C)N1CC=CC23O[C@@H]4/C=C\CCCOC(=O)C4[C@H]2C(=O)N(CCO)[C@@H]3C1=O` (stereo partly specified) came in with a composite z-score of -0.416.

The molecule `O=C1O[C@H](c2ccccc2)[C@H](c2ccccc2)N2[C@H]1[C@@H](C(=O)O)[C@]1(C(=O)Nc3ccc(C#CC4=CCCCC4)cc31)[C@H]2c1ccc(OCCO)cc1` came in with a composite z-score of 0.201.

`COC(=O)C[C@H]1O[C@]2(C(=O)N(Cc3ccccc3)c3ccc(NC(C)=O)cc32)[C@@H](C)[C@@H]1[Si](C)(C)c1ccc(OC)cc1` registered a composite z-score of -0.251.

For the molecule `CC(C)CNC(=O)[C@@H]1c2ccccc2C(=O)N(Cc2cc(C(F)(F)F)cc(C(F)(F)F)c2)[C@H]1c1ccc(CO)cc1`, the composite z-score turned out to be 0.212.

Consider `COc1ccccc1CN1C(=O)c2ccccc2[C@@H](C(=O)NCCN2CCOCC2)[C@@H]1c1ccc(CO)cc1`, for which the composite z-score was -0.13.

`NCCCCCCNC(=O)[C@H]1C[C@H]2C(=O)NCC(=O)N2[C@H]1c1cccc(OCCO)c1` had a composite z-score of -0.128.

For the molecule `COCCOC(=O)N1C(=O)[C@@]2(c3ccccc31)[C@H](C(=O)NC[C@H](O)c1ccccc1)[C@H]1C(=O)O[C@H](c3ccccc3)[C@H](c3ccccc3)N1[C@@H]2c1ccc(OCCO)cc1`, the composite z-score was 0.0588.

For `CC(C)N1CC=CC23O[C@@H]4C=CCOC(=O)[C@@H]4[C@H]2C(=O)N(CCO)[C@@H]3C1=O` (stereo partly specified), the composite z-score is -0.302.

Molecule `COC(=O)[C@@]1(Cc2ccccc2)[C@H]2c3cc(C(=O)N4CCCC4)n(C)c3C[C@H]2CN1C(=O)c1ccccc1` showed a composite z-score of 0.271.

For the molecule `O=C1[C@]2(CO)C=C(Br)[C@@H](C[C@@H]2c2ccccc2)[C@@]12CO2`, the composite z-score is -0.237.

Molecule `CCCCC(O)C1C=CC2C(=O)N(C3CCCCC3)C(=O)C2N1Nc1ccc(OC)cc1` (stereo unspecified) showed a composite z-score of 0.0785.

`COc1ccc(C(O)C2C=CC3C(=O)N(c4ccccc4)C(=O)C3N2Nc2ccc([N+](=O)[O-])cc2)cc1OCc1ccccc1` (stereo unspecified) came in with a composite z-score of 1.16.

In the case of `Cc1ccc(S[C@]2(C(=O)NCc3ccccc3)CC(=O)N(Cc3ccccc3)[C@@H]2c2ccc(CO)cc2)cc1`, the composite z-score was -0.0719.

The molecule `C=C(COC)/C(=C/C[C@H](OC(=O)c1ccncc1)c1cccc(OCCO)c1)c1cc(C(=O)OC)ccc1OC` showed a composite z-score of -0.024.

`COC(=O)[C@@]1(Cc2ccccc2)[C@H]2c3cc(C(=O)N(C)C)n(Cc4cc(C)n(C)n4)c3C[C@H]2CN1C(=O)c1ccccc1` showed a composite z-score of 0.606.

For `COC(=O)[C@@]1(Cc2ccccc2N=[N+]=[N-])COC(c2ccc(OCCCO)cc2)=N1`, the composite z-score was -0.0639.

`CN1CCC(CCCO)=CC1c1ccc(CN2CCCC2)cc1` (stereo unspecified): the composite z-score came to 0.0096.

On to `CC(=CC1CCCCC1)[C@@H](NC(=O)c1ccc(C(F)(F)F)cc1)c1ccc(-c2ccccc2)cc1`, for which the composite z-score was found to be 0.105.
